According to PubChem BioAssay AID1347073 (National Center for Advancing Translational Sciences (NCATS), 2019):
In all, about 45,000 compounds went through this assay and about 200 (0.44%) were called active. Where a call stands in place of a potency, no number is given. Another 7% or so got no clear call; they are omitted. This is one part of a sample in which actives are shown more often than they occur. Calls follow the shape of the dose curve; as a rule, active = well fitted activation curve with a large enough effect; inconclusive = small, poorly fitted or top-dose-only effect; inactive = no such curve, though single readings can be large or run the other way.

test: qHTS of TDP-43 Inhibitors: NCGC Sytravon Library Screen; conditions: yeast TDP-43 toxicity rescue, BacTiter-Glo growth, 24 h; series mostly up to 46.1 µM; also: nearly all actives have a fitted effect of over 55% in size
Source text: The goal of this project is to identify new chemical probes capable of reversing the toxicity associated with TDP-43 which is associated with frontotemporal lobar degeneration and amyotrophic lateral sclerosis. These compounds will provide a complementary approach to deciphering the tangled mechanisms of toxicity and protection that we have uncovered through genome-wide genetic screens and are beginning to uncover in a large-scale proteomics analysis with mass spectroscopy. To this end, a miniaturized assay was developed to be screened against the Molecular Libraries Small Molecule Repository (MLSMR) to discover TDP-43 inhibitors. Please note that in the set-up this yeast-based assay compounds that inhibit as TDP-43, have a read-out as activators. NIH Chemical Genomics Center [NCGC] NIH Molecular Libraries Probe Centers Network [MLPCN] Assay Submitter (PI): Susan Lindquist, Whitehead Institute/MIT MLPCN Grant: R21 NS060957
Dispense 2.5 microL yeast galactose medium per 1536-well plate, pin compound, dispense 2.5 microL TDP-43 expressing yeast in galactose medium at OD600=0.02 (pregrown in raffinose medium to mid-log phase) per well, incubate for 24 hr at 30 deg C, and cell growth will be measured using 5 microL of Bactiter/Glo reagent to entire plate and read using Luminescence Protocol in ViewLux.
Potency is read from the fitted curve at half-maximal effect.

SMILES | Potency
CC(NC(=O)COC(=O)c1cc(=O)[nH]c2ccccc12)c1ccccc1 (configuration not stated) | inactive
COc1ccccc1N(CC(=O)Nc1ccc(C)cc1Cl)S(=O)(=O)c1cccs1 | inactive
CC(C)N(C)C(=O)CCc1nnc(CCc2c[nH]c3ccccc23)o1 | inactive
COc1ccc(C(=O)NC2CCN(C(=O)Nc3ccc(F)cc3)CC2)cc1 | inactive
COc1ccc(CNc2ncnc3ccccc23)cc1 | inactive
CCOc1ccc(C(C)=O)cc1CSc1nnc(-c2ccncc2)n1CCOC | inactive
CCOc1ccccc1/C=N/Nc1nc2ccccc2o1 | inactive
CC(=O)NC(Cc1ccc(F)c(F)c1)C(=O)NC1CCN(c2nnnn2-c2ccccc2)CC1 (configuration not stated) | inactive
Cc1ccc([N+](=O)[O-])cc1S(=O)(=O)N1CCCN(C)CC1 | inactive
CCOC(=O)C1CCN(C(=O)COc2cccc3ccccc23)CC1 | inactive
Cc1ccc(NC(=O)c2ccc(Cl)nc2)cc1S(=O)(=O)N1CCOCC1 | inactive
COCCNC(=O)CSc1nc2sccc2c(=O)n1-c1ccccc1 | inactive
O=C(CN1CCC(O)(c2cccc(C(F)(F)F)c2)CC1)NCCc1ccccc1 | inactive
O=C(c1cccs1)N(Cc1cc2ccccc2[nH]c1=O)CC1CCCO1 (configuration not stated) | inactive
CCOc1ccc(S(=O)(=O)N2CCC(C(=O)NCc3ccccn3)CC2)cc1Cl | inactive
CC1(C(=O)Nc2cccc3cccnc23)CCN1C(=O)CCC1CCCC1 (configuration not stated) | inactive
COc1ccc(-c2ccc(C(=O)NC(C)C)c3occc23)c(C)c1 | 15.8 µM (active)
Cc1cccc(NC(=S)N2CCC(O)CC2)c1C | inactive
Cc1ccc(C(=O)NNC(=O)CSc2nnc3ccccn23)cc1 | inactive
COc1ccc(NC(=O)C2Cc3c(-c4ccc(Cl)cc4)ccnc3O2)cc1 (configuration not stated) | 20 µM (active)
CC1(C(=O)NS(=O)(=O)c2ccc(Cl)cc2)CCN1C(=O)CC1CCCC1 (configuration not stated) | inactive
C/C(=C/C(=O)N1CCN(C)CC1)C(=O)O | inactive
O=C(NCCCN1CCOCC1)c1cc(-c2cccc(O)c2)on1 | inactive

SMILES | Potency
CCNC(=O)C1(C)CCCN(Cc2noc(-c3ccccc3OC)n2)C1 (configuration not stated) | inactive
COC(=O)c1c(NC(=O)CN2C(=O)NC(CCc3ccccc3)C2=O)sc2c1CCCCC2 (configuration not stated) | inactive
Cc1ccc(CN(CC(=O)NCC2CCCO2)S(=O)(=O)c2ccc(C)cc2)cc1 (configuration not stated) | inactive
O=C(N/N=C/c1ccc([N+](=O)[O-])cc1)C(=O)N1CCCC1 | inactive
CC(=O)NC(CC(=O)Nc1ccc(S(=O)(=O)N2CCOCC2)cc1)c1ccccc1 (configuration not stated) | inactive
CC(CC(=O)N1CCN(S(=O)(=O)c2ccccc2)CC1)n1cncn1 (configuration not stated) | inactive
CCOc1ccc(NC(=O)CCC(=O)NNC(=O)NC2CCCCC2)cc1 | inactive
COc1cc(C(=O)OCc2cc(=O)n3ccsc3n2)ccc1OC(C)C | inactive
CCOc1cc(NC(=O)CCl)c(OCC)cc1NC(C)=O | inactive
COc1ccc(-c2nn(C)c(=O)c3ccccc23)cc1CNC(=O)C1CCCCC1 | inactive
CCNc1nc(NCC)nc(N/N=C/c2ccc(O)c(OC)c2)n1 | inactive
Cc1cc(C)cc(N(CC(=O)NC2CCCC2)C(=O)CCC(=O)Nc2nccs2)c1 | inactive
NS(=O)(=O)c1ccc(CCNc2nc(C(F)(F)F)nc3ccccc23)cc1 | inactive
COc1ccc(OCC(=O)Nc2cc(C)c(Cl)cc2OC)c([N+](=O)[O-])c1 | inactive
CC1CN(C(=S)SCC(=O)c2ccccc2)CC(C)O1 (configuration not stated) | inactive
CC1CCN(c2ccc(C(=O)Nc3nnc(C4CC4)s3)cc2[N+](=O)[O-])CC1 | inactive
CCOC(=O)Cc1csc(NC(=O)CSc2ccc(Br)cc2)n1 | 12.6 µM (active)
COc1ccc(CCNC2=CC(=O)CC(C)(C)C2)cc1 | inactive
COc1cc(C(c2c(NC(=O)c3ccco3)sc(C)c2C)N2CCOCC2)cc(OC)c1OC (configuration not stated) | inactive
O=C(c1cccc(S(=O)(=O)N2CCCC2)c1)N(Cc1ccco1)C1CCS(=O)(=O)C1 (configuration not stated) | inactive
CCN(CC(=O)NCc1ccco1)S(=O)(=O)c1ccc(F)cc1 | inactive
O=C(COc1ccc(Br)cc1F)NCC1(N2CCCCC2)CCCCC1 | inactive
CCOC(=O)/C(=N\Nc1ccccc1Cl)N(C)C1CCS(=O)(=O)C1 (configuration not stated) | inactive

SMILES | Potency
CC1CN(c2nc(-c3ccccc3)nnc2-c2ccccc2)CC(C)O1 (configuration not stated) | 12.6 µM (active)
COCCNC(=O)CN(Cc1ccco1)C(=O)CCC(=O)Nc1nccs1 | inactive
Cc1nc2c(OCc3ccc(Cl)cc3Cl)cccn2c1N(C)CC1CC1 | inactive
O=C(O)c1cccc(S(=O)(=O)Nc2ccc(O)cc2Sc2nc3ccccc3s2)c1 | inactive
COc1ccc(CNC(=O)C(c2ccc(O)cc2)N(Cc2ccco2)C(=O)c2snc(C(N)=O)c2N)cc1 (configuration not stated) | inactive
O=C(O)CC/C(=C\c1cc2c(cc1Br)OCO2)c1nc2ccccc2s1 | inactive
O=C(NNS(=O)(=O)c1ccc(F)cc1)C1CCCCC1 | inactive
CCN(CC(=O)Nc1ccccc1C(=O)NC1CC1)Cc1cccs1 | inactive
Cc1ccc(N2C(=O)CN=C2Nc2nc(C)cc(C)n2)cc1 | inactive
Cc1cccc(C(=O)N2CCN(S(=O)(=O)N3CCCCC3)CC2)c1 | inactive
O=S(=O)(Nc1ncnc2sccc12)c1cccc(F)c1 | inactive
O=C(Nc1ccc(Cl)cc1)c1csc([C@H]2C[C@H](O)[C@@H](CO)O2)n1 | inactive
Cc1ccc(C)c(S(=O)(=O)N2CCN(CC(=O)Nc3ccc([N+](=O)[O-])cc3)CC2)c1 | inactive
CCOC(=O)c1oc2c(CN3CCN(CCO)CC3)c(O)c(CC)cc2c(=O)c1-c1nc2ccccc2s1 | inactive
CN(c1ccccc1)S(=O)(=O)c1cccc(NC(=O)Cc2c(F)cccc2Cl)c1 | inactive
Cc1cc(C)nc(N/N=C/c2c(C)oc3ccccc23)n1 | inactive
Cc1nc(CN2CCN(C(=O)CCc3nnc(Cc4c[nH]c5ccccc45)o3)CC2)cs1 | inactive
COc1ccc(NC(=O)N2CCCC(C(=O)Nc3ccccc3OC)C2)cc1 (configuration not stated) | inactive
CC(C)CN1CCNC(=O)C1CC(=O)N(C)CC1CCOCC1 (configuration not stated) | inactive
CCc1ccc(N2CC(C(=O)Nc3ccc(S(=O)(=O)Nc4nccs4)cc3)CC2=O)cc1 (configuration not stated) | inactive
CN(C)S(=O)(=O)Oc1ccccc1C(=O)Nc1ccccc1Cl | inactive
